# Assay results reported in publication PMC6919601, “Identification of Plasmodium dipeptidyl aminopeptidase allosteric inhibitors by high throughput screening” (PLoS ONE, 2019).
# Where “and” joins values, the source holds several entries; their conditions need not be identical. Identical values can stand only once. Screen size: about 110,000 compounds; about 230 (0.21%) showed an effect of 50% or more. Many of the other results were omitted from the sample, so strong results are more common in it than they were.
# Biological target: DPAP1 (Plasmodium falciparum, UniProt Q8IIJ9)
# Sequence (Q8IIJ9 whole entry, looked up): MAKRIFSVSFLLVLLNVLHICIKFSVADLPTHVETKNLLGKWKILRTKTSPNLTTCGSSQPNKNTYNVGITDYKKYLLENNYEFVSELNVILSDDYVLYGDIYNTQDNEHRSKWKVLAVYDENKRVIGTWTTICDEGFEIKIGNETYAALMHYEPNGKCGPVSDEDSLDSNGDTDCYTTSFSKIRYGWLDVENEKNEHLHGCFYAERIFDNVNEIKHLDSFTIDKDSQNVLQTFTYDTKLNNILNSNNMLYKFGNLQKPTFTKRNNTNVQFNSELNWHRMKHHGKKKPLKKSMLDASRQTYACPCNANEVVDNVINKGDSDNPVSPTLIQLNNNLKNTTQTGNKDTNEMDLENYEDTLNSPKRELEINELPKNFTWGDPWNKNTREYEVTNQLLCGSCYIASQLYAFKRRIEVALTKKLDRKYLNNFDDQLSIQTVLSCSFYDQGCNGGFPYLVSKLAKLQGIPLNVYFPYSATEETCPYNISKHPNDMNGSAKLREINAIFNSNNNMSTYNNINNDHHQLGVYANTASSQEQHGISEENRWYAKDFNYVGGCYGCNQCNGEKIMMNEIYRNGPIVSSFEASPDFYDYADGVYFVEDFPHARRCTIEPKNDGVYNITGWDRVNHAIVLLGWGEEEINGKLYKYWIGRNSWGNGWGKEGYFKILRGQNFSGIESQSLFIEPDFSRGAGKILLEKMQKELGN
# Assay: primary screen, percent inhibition; read by cleavage of a fluorogenic dipeptide substrate; higher = more effect of the substance
# Set-up: species or system P. falciparum D10 trophozoite lysates; single well
# Experimental: HTS was performed in black 384-well plates. The first and last two columns of each plate contained our negative (DMSO) and positive (10 μM JCP410) controls, and the 20 central columns the test compounds at 10 μM. Compounds were first diluted 50-fold into assay buffer (50 mM sodium acetate, 5 mM MgCl2, 10 mM β-mercaptoethanol, and 0.1% CHAPS, pH 5.5) from a 10 mM DMSO stock plates. One microliter of this 200 μM intermediate stock plate was dispensed into the assay plate. […] After 30 min, the reaction was quenched with 20 μL of 0.5 M acetic acid, and the fluorescent intensity measured at 523 nm (λex = 492 nm) using an Analyst HT multimode plate reader (Molecular Devices).
# 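Note: 30 min substrate incubation versus DMSO and 10 µM JCP410 controls.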
row,SMILES,% Inhibition @ 10 uM
1,O=C(O)CN1C(=O)c2cc(Cl)c(Cl)cc2C1=O,3.67%
2,CC(C)Cc1c(C#N)c(S)nc2c1CCCC2,90.5%
3,N#Cc1c(-c2ccccc2)cc(-c2ccccc2)c(C#N)c1N,0.716%
4,CN(CC(=O)NCc1cccs1)S(=O)(=O)c1ccc2[nH]c(-c3ccccc3)nc2c1,3.88%
5,Cc1nn(C)c2c1c(-c1ccccc1)cc(=O)n2Cc1cccc(F)c1,2.65%
6,N#CC1=C(N)SC(N)=C(C#N)C1c1c(Cl)cccc1Cl,28.7%
7,Cc1ccc(OC(C)C(=O)N(Cc2ccccc2)C2CCS(=O)(=O)C2)cc1C (centres unmarked),0.561%
8,COc1ccc(OC)c(C2CC(=O)N3CN(C4CCCCC4)CSC3=C2C#N)c1 (centres unmarked),9.77%
9,Cn1nc(C(=O)NCc2cccnc2)c2c1-c1ccccc1SC2,36.1%
10,Cc1cc(C)c(C)c(C2C(C#N)=C(N)SC(N)=C2C#N)c1C,4.22%
11,O=C(c1ccco1)N1CCN(c2nc3ccccc3n3nnnc23)CC1,2.76%
12,Cc1cc(C(F)(F)F)nn1CC(=O)Nc1sc2c(c1C(N)=O)CCCC2,-1.49%
13,COCCNC(=O)CSc1[nH]c(-c2cccc(OC)c2)nc1-c1ccccc1,0.163%
14,Cn1nc(C(=O)NCc2ccc3c(c2)OCO3)c2c1-c1ccccc1SC2,86.5%
15,O=C1NC(=O)c2cccc3cccc1c23,-4.51%
16,CCOc1ccc(Nc2nc(-c3cccs3)cs2)cc1,-1.37%
17,Cc1cccc(C(=O)Nc2ccc(S(=O)(=O)N3CCCCC3)cc2)c1,-1.28%
18,Cc1cc(S(=O)(=O)N(Cc2ccccc2)Cc2ccccc2Cl)ccc1-n1cnnn1,58.7%
19,CCCCNc1cc(O)c(CC(=O)Nc2ccccc2)c2cc(OC)c(OC)cc12,25.7%
20,N#CC1=C2SCN(Cc3ccco3)CN2C(=O)CC1c1ccc(Cl)cc1 (centres unmarked),42.2%
21,CCn1c(C(=O)N2CCC(C(=O)NCCC(C)C)CC2)cc2sccc21,92.1%
22,CCOC(=O)C1=C(CN2CCC3(CC2)OCCO3)NC(=O)NC1c1cccc(OC)c1OC (centres unmarked),93%
23,COc1ccc(CN2CCN(Cc3cccc(C)c3)CC2)c(OC)c1OC,53.3%
24,CCCNS(=O)(=O)c1cc(-c2cc(C)no2)ccc1OC,-8.89%
25,CCn1cc(C(=O)Nc2ccccc2C(C)C)cn1,6.1%
26,CCc1[nH]c2ccccc2c1C(C)c1cccnc1 (centres unmarked),-4.49%

row,SMILES,% Inhibition @ 10 uM
1,COc1cc(/C=C2/NC(=O)N(Cc3ccccc3F)C2=O)cc(Cl)c1O,-1.28%
2,Cn1c(=O)c2c(nc(CN3CCc4ccccc4C3)n2Cc2ccccc2)n(C)c1=O,-0.499%
3,O=C(c1cccs1)c1conc1C(=O)c1ccc(Br)cc1,93.8%
4,CCOc1ccc2c3c(c(=O)oc2c1)CCC3,-3.38%
5,Cc1cccc(NS(=O)(=O)c2ccccc2)n1,-3.56%
6,CC(NCC(O)Cn1nnnc1-c1ccccc1)c1ccccc1 (centres unmarked),2.5%
7,COC(=O)c1cc(O)nc(SCc2cccc(C)c2)n1,4.47%
8,Cc1cc(C(F)(F)F)c(C#N)c(SCc2ccccc2)n1,2.23%
9,CCOC(=O)C1=C(CN2CCN(C)CC2)NC(=O)NC1c1cccc(OC)c1OC (centres unmarked),3.75%
10,NC(=O)c1c(NC(=O)C2CC2)sc2c1CCCCC2,50.4%
11,O=C(NCC1CCCO1)C1CCCN(S(=O)(=O)N2CCC3(CC2)OCCO3)C1 (centres unmarked),-1.67%
12,O=C1c2ccccc2C(=O)N1CNc1ccc(Cl)c(Cl)c1,-1.17%
13,CCOC(=O)CSc1nc(N)c(C#N)c(CC)c1C#N,20.6%
14,O=C(NCc1ccco1)c1ccc(CN2CC(=O)N3CCCCC3C2=O)cc1 (centres unmarked),3.7%
15,COc1ccc(Br)cc1C1C(C#N)=C(N)Oc2[nH]nc(-c3ccc4c(c3)OCO4)c21 (centres unmarked),3.99%
16,CCOC(=O)/C=C(\C)N1N=C2c3cc(OC)ccc3CCC2C1c1ccc(F)cc1 (centres unmarked),6.33%
17,S=c1[nH]c(=S)c2c3c(sc2[nH]1)CCC3,85.2%
18,CCc1cc2c(=O)n(-c3ccc(Cl)cc3)c(=S)[nH]c2s1,21.1%
19,CCc1c(C#N)c(S)nc(C)c1C(=O)Nc1ccccc1,55%
20,NC(=O)C1CCCN(C2CCc3ccccc3C2)C1 (centres unmarked),-1.5%
21,COc1ccc(CN2CSC3=C(C#N)C(c4cccs4)CC(=O)N3C2)cc1 (centres unmarked),50.8%
22,N#Cc1ccc(-c2cccnc2)nc1SCc1ccccc1,61.4%
23,Cc1ccc(C(=O)NC2(C(F)(F)F)C(=O)Nc3c2c(=O)[nH]c(=O)n3-c2ccc(Cl)cc2)cc1 (centres unmarked),-3.39%
24,COc1cccc(C2CC(=O)N3CN(CCc4sccc4C)CSC3=C2C#N)c1 (centres unmarked),56.9%
25,Cc1ccc(NC(=O)CN2C(=O)S/C(=C\c3ccccc3C)C2=O)cc1,-5.4%
26,Cc1cc(C)c2c3c1C1C=CCC1CN3C(C(=O)O)C1CC=CC21 (centres unmarked),3.65%

row,SMILES,% Inhibition @ 10 uM
1,O=C1/C(=C/c2ccc3nccnc3c2)CN(Cc2ccccc2)C/C1=C\c1ccc2nccnc2c1,6.89%
2,Cc1nnc(N2CCC(C(=O)NCCc3ccc(Cl)cc3)CC2)c2nn(-c3ccccc3)c(C)c12,0.58%
3,O=C1NC(=O)/C(=C\c2ccc(-c3ccc(Cl)cc3)o2)S1,6.08%
4,Oc1nc(SCc2ccccc2)nc(O)c1Cc1ccccc1,-2.12%
5,N#Cc1c(S)nc2c(c1-c1ccncc1)CCCC2,30.8%
6,Cc1nc(S)c(C#N)c(C)c1C(=O)Nc1ccccc1,2.01%
7,Cc1cc(C)c2c(=O)n(CC(=O)NCc3ccc4c(c3)OCO4)sc2n1,12%
8,COCCCNC(=O)c1cnn2c(C(F)(F)F)cc(-c3cccs3)nc12,-2.26%
9,COc1ccc(OC)c(C2CC(=O)N3CN(Cc4ccco4)CSC3=C2C#N)c1 (centres unmarked),6.87%
10,CCC1(C)Cc2c(sc3nc(SC)nc(O)c23)CO1 (centres unmarked),8.9%
11,N#Cc1c(C(F)(F)F)cc(-c2cccs2)nc1SCc1nc(N)nc(N2CCOCC2)n1,64.2%
12,O=C(/C=C/c1ccco1)N(Cc1cccc(F)c1)C1CCS(=O)(=O)C1 (centres unmarked),-1.35%
13,COc1ccc(Cl)cc1C(=O)Nc1ccc(Br)c(C)n1,70.4%
14,COc1ccc(C2N=C(NO)c3ccccc3N2)cc1 (centres unmarked),-0.424%
15,Cc1ccc(CNS(=O)(=O)c2cn(C)cn2)cc1,1.47%
16,CCC1CCC(NCc2ccncc2)CC1 (centres unmarked),-3.42%
17,CC1CCN(C(=O)CCN2C(=O)c3ccccc3C2=O)CC1,2.06%
18,Cc1nc2c(=O)oc3ccccc3c2n1C,4.35%
19,CSc1nnc2c(n1)[nH]c1ccc(C)cc12,2.51%
20,N#CC1=C2SCN(Cc3ccccc3)CN2C(=O)CC1c1cccs1 (centres unmarked),40.5%
21,Cc1ccc(-n2nc(C)c3c(C)c(CCC(=O)NCC4CCCO4)c(C)nc32)cc1 (centres unmarked),0.953%
22,O=C(NCCc1ccc(Cl)cc1)c1noc2c1COc1ccccc1-2,82.6%
23,C=CCSc1nnc(NC(=O)Cc2coc3ccc(C)cc23)s1,1%
24,COc1ccc(C(=O)CCN(C)CC(=O)O)cc1,55.8%
25,N#Cc1c(C(F)(F)F)cc(-c2cccs2)nc1SCC(=O)Nc1ccc(C(N)=O)cc1,-7.55%
26,COc1ccc(C(=O)N2CCN(C(=O)c3ccc(OC)cc3)CC2)cc1,-1.61%

row,SMILES,% Inhibition @ 10 uM
1,N#CC1=C2SCN(Cc3ccccc3)CN2C(=O)CC1c1ccc(Cl)cc1 (centres unmarked),42.2%
2,COc1ccc(/C=C2\C(=N)N3N=C(S(C)(=O)=O)SC3=NC2=O)cc1,-5.27%
3,COc1ccc(C(=O)N2CCN(CC(=O)N3CCOCC3)CC2)cc1,6.33%
4,CC1(C)CC2=NC3=C(C(=O)CC(C)(C)C3)C(c3cc(Cl)c(O)c(Cl)c3)C2=C(O)C1 (centres unmarked),13.2%
5,CCc1ccc(CNC(=O)C(CC)n2nc(C)c3sc4ccccc4c3c2=O)cc1 (centres unmarked),90.8%
6,Cc1c(CNC(=O)c2cc(-c3ccccc3)nc3ccc(Br)cc23)cnn1C,-2.9%
7,COC(=O)c1cc(OC)c(S(=O)(=O)NCc2ccccc2)cc1OC,-2.28%
8,Cn1cc(CC(=O)NCc2ccc(F)cc2)c2ccccc21,-4.76%
9,Oc1cc(-c2ccccc2)nc2nc(Cc3ccccc3)nn12,0.795%
10,CCOC(=O)C1=C(O)/C(=C\c2cc(C)n(-c3ccccc3C(=O)OC)c2C)N=C1C,3.47%
11,CCN(CC)C(=O)Cn1cc(S(=O)(=O)Cc2cc(C)ccc2C)c2ccccc21,0.292%
12,O=C1c2ccccc2C(=O)N1c1c(F)c(F)c(C(F)(F)F)c(F)c1F,1.8%
13,Cc1ccc(C(C)C)c(Oc2nc3ccccn3c(=O)c2/C=C(\C#N)C(=O)NCc2ccccc2)c1,-1.43%
14,COCc1cc(C)nc(S)c1C#N,43.7% and 44.2%
15,CCc1c(C#N)c(N)nc(SCc2ccccc2)c1C#N,42.7%
16,CC1C(C#N)=C(N)SC(N)=C1C#N,67.5%
17,CCn1c2ccc(F)cc2c2nnc(S)nc21,32.8%
18,N=C(Cc1cccc2ccccc12)NOC(=O)c1cccs1,3.66%
19,CCOC(=O)c1sc(C)c2c(O)nc(-c3ccccc3)nc12,-1.47%
20,Cc1ccc(N2C(=O)C3C4c5ccccc5C(C(C)O)(c5ccccc54)C3C2=O)cc1 (centres unmarked),53.4%
21,Cc1cccc(CN2CCCC(O)C2)c1 (centres unmarked),-0.828%
22,CC1CCc2c(sc(NC(=O)C(C)Oc3cccc(Cl)c3)c2C(N)=O)C1 (centres unmarked),2.45%
23,COC(=O)c1ccc(Oc2nc(C)cc(N)n2)cc1,-2.87%
